# From publication PMC5540273 (PLoS ONE, 2017)
# Test system: CAMK1
# Conditions: concentration: 1 μM, replicates: in singlicate; n = 1
# 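Further: KINOMEscan kinase panel screen.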
row,SMILES,%Inh [%]
1,CC(C)c1nc(-c2cccc(NS(=O)(=O)c3c(F)cccc3F)c2F)c(-c2ccnc(Nc3ccc(N4CCOCC4)nc3)n2)s1 [GSK2008607],81
2,COCCOCCOc1cc2ncc3c4ccc(C#N)cc4[nH]c3c2cc1OC,26
3,Fc1ccc(-c2ncn(C3CCNCC3)c2-c2ccnc(Oc3ccc(-c4ccccc4)cc3)n2)cc1 [SB-245391],30
4,c1ccc(-c2cnc3nccnn23)cc1 [AH20685],0
5,COc1cccc(-c2ccc3c(NC(=O)C4CC4)n[nH]c3n2)c1 [SB-710903],0

# Test system: CAMK2A
# Conditions: concentration: 1 μM, replicates: in singlicate; n = 1
row,SMILES,%Inh [%]
1,COc1cccc(C(=O)Nc2cccc(Oc3ccc4nc(NC(=O)C5CC5)cn4n3)c2)c1,11
2,Cl.Cl.NCC(NC(=O)c1cc(-c2ccccc2)c(-c2ccnc3[nH]ccc23)s1)c1ccccc1 (stereo not shown) [GSK1321561],0
3,CC(=O)Nc1nc2cnc(Nc3cc(NC(=O)c4cccc(C5(C#N)CC5)c4Cl)ccc3C)nc2s1,13
4,COc1cccc(NC(=O)NC2CCN(c3ccnc(Nc4cc(OC)c(OC)c(OC)c4)n3)C2)c1 (stereo not shown) [GSK1379763],0
5,COc1cc2c(cc1OCCN1CCNCC1)ncc1c3ccc(C#N)cc3[nH]c21,96.8
6,CSc1cccc2c(-c3ccncn3)c(-c3ccc(F)cc3)nn12 [GW514786],0
7,Cn1cc(-c2ccc3c(c2)CCN3C(=O)Cc2cccc(Cl)c2)c2c(N)ncnc21 [GSK2606590],0
8,CCS(=O)(=O)c1ccc(OC)c(Nc2nccc(-c3c(-c4cccc(NC(=O)c5c(F)cccc5F)c4)nn4ncccc34)n2)c1 [GSK326180],0
